About 79,000 compounds went through this panel and 15% of them were active in at least one assay; those are over-represented in the sample as a whole. Values without a mark were called inactive. Activity calls are given as the source filed them. Cut-off read from the data, not from the text of the source: active = growth inhibition above about 70%; inactive = the rest.
Legend:
[1] = NCI Yeast Anticancer Drug Screen. Data for the rad50 strain (AID 155);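 note: 0% = growth of vehicle-only cultures of the same strain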; settings: S. cerevisiae rad50 strain growth inhibition, stronger effect = higher value
In short: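 A DNA repair-deficient yeast mutant serves as the test organism; compound-induced growth inhibition is calculated against vehicle-treated cells.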

[2] = NCI Yeast Anticancer Drug Screen. Data for the mec2-1 strain (AID 157); settings: S. cerevisiae mec2-1 strain, stronger effect = higher value
In short: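 Compounds were applied to mec2-1 yeast cells. Their growth was then compared with that of vehicle-treated cultures to give growth inhibition.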

[3] = NCI Yeast Anticancer Drug Screen. Data for the sgs1 mgt1 strain (AID 161);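 note: 0% = growth of cultures given vehicle only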; settings: S. cerevisiae sgs1 mgt1 strain, stronger effect = higher value
In short: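 Yeast cells carrying a defined DNA-repair defect were exposed to test compounds. Growth inhibition was measured relative to vehicle-treated controls.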

[4] = NCI Yeast Anticancer Drug Screen. Data for the cln2 rad14 strain (AID 165);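 note: 0% = growth equal to vehicle treated cultures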; settings: S. cerevisiae cln2 rad14 strain, stronger effect = higher value
In short: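 Strain: cln2 rad14 yeast, altered in cell cycle control and DNA damage repair. Read-out: growth inhibition vs vehicle.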

[5] = NCI Yeast Anticancer Drug Screen. Data for the bub3 strain (AID 167); settings: S. cerevisiae bub3 mutant strain, stronger effect = higher value
In short: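 Inhibition values come from growth of compound-treated mutant yeast normalised to vehicle-treated controls.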

[6] = NCI Yeast Anticancer Drug Screen. Data for the mlh1 rad18 strain (AID 175); settings: S. cerevisiae mlh1 rad18 strain growth inhibition, stronger effect = higher value
In short: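 A repair-deficient yeast strain is exposed to test compound, and growth is scored relative to vehicle-treated controls.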

[7] = at 5.0 µM (retest, dose inferred, filed as 0.5)
[8] = at 50.0 µM (retest, dose inferred, filed as 5.0)

SMILES | growth inhibition [1, 7] | growth inhibition [1, 8] | growth inhibition ([1]; at 50.0 µM) | growth inhibition [2, 7] | growth inhibition [2, 8] | growth inhibition ([2]; at 50.0 µM) | growth inhibition [3, 7] | growth inhibition [3, 8] | growth inhibition ([3]; at 50.0 µM) | growth inhibition [4, 7] | growth inhibition [4, 8] | growth inhibition ([4]; at 50.0 µM) | growth inhibition [5, 7] | growth inhibition [5, 8] | growth inhibition ([5]; at 50.0 µM) | growth inhibition [6, 7] | growth inhibition [6, 8] | growth inhibition ([6]; at 50.0 µM)
S=C1NC2=C(COc3ccccc32)C(c2ccc(Cl)cc2)N1 (stereo not given) | 59% | 97% (active) | 89.6% (active) | 70% (active) | 98% (active) | 92.5% (active) | 85% (active) | 98% (active) | 92.5% (active) | 69% | 97% (active) | 90.5% (active) | 92% (active) | 98% (active) | 90.8% (active) | 86% (active) | 97% (active) | 83.1% (active)
CCCCCCCCCCCC1=NCCCN1CCCC | 10% | 99% (active) | 88.3% (active) | 0% | 99% (active) | 99.2% (active) | 26% | 100% (active) | 84.3% (active) | 4% | 99% (active) | 72% (active) | 22% | 100% (active) | 98.7% (active) | 28% | 99% (active) | 95.3% (active)
Clc1ccc(Cc2nc3ccccc3s2)cc1 | -5% | 99% (active) | 99.2% (active) | 33% | 99% (active) | 99.5% (active) | 47% | 99% (active) | 99.5% (active) | 16% | 99% (active) | 97.3% (active) | 38% | 99% (active) | 99% (active) | 29% | 99% (active) | 99.3% (active)
CC(=O)C1Cc2ccccc2C1=O (stereo not given) | 4% | 83% (active) | -9.4% | 3% | 44% | 42.2% | 0% | 91% (active) | 41.1% | 1% | 50% | -13.1% | 3% | 93% (active) | 9% | 4% | 90% (active) | 71.8% (active)
Oc1c(Cl)cc(Cl)cc1C=NCC1CCC(CN=Cc2cc(Cl)cc(Cl)c2O)CC1 (stereo not given) | 60% | 86% (active) | 87.5% (active) | 41% | 92% (active) | 91% (active) | 67% | 96% (active) | 90.3% (active) | 39% | 58% | 80.1% (active) | 73% (active) | 94% (active) | 88.4% (active) | 72% (active) | 97% (active) | 85.8% (active)
CN(C)c1ccc(/C=C/c2sc3ccc4ccccc4c3[n+]2C)cc1 | 97% (active) | 96% (active) | 89.1% (active) | 99% (active) | 98% (active) | 89.7% (active) | 100% (active) | 98% (active) | 90.2% (active) | 99% (active) | 97% (active) | 89.5% (active) | 99% (active) | 97% (active) | 89.8% (active) | 98% (active) | 97% (active) | 89.2% (active)
CCc1cccc(CC)c1N1C(=O)C=CC1=O | 45% | 78% (active) | 92.7% (active) | 45% | 89% (active) | 94.2% (active) | 99% (active) | 100% (active) | 94% (active) | 88% (active) | 99% (active) | 92.1% (active) | 100% (active) | 100% (active) | 92.6% (active) | 38% | 87% (active) | 93.3% (active)
N=C1C(=N)c2ccccc2-c2ccccc21 | 9% | 99% (active) | 88.8% (active) | 25% | 100% (active) | 91.2% (active) | 17% | 38% | 91.9% (active) | 18% | 87% (active) | 91.7% (active) | 11% | 99% (active) | 89.6% (active) | 19% | 99% (active) | 89.2% (active)
COc1ccc2nc3cc([N+](=O)[O-])ccc3c(NNc3ccccc3)c2c1 | -2% | -5% | 62.2% | 5% | -4% | 1.7% | -2% | -13% | 49.1% | 3% | -12% | 29.7% | 3% | 6% | 5% | 0% | -11% | 60.8%
NCCCN(CCCN)CCCNCc1c2ccccc2c(CNCCCN(CCCN)CCCN)c2ccccc12 | 88% (active) | 99% (active) | 90.6% (active) | 62% | 99% (active) | 93% (active) | 67% | 98% (active) | 93.3% (active) | 36% | 98% (active) | 92.7% (active) | 89% (active) | 99% (active) | 92.6% (active) | 96% (active) | 99% (active) | 91.1% (active)

Source: PubChem BioAssay (NCI)
